Source: PubChem BioAssay (Tox21)
Results filed as inconclusive are left out. Where a call stands in place of a potency, no number is given. Calls of active or inactive are those of the source. Unless noted, calls follow the shape of the dose curve; as a rule, active = well fitted curve in the direction sought with a large enough effect in the repeat runs; inconclusive = weak or mixed curves; inactive = no such curve, though single readings can be large; an effect the other way counts as inactive or inconclusive.

Columns and labels:
[1] = qHTS assay for small molecule agonists of the antioxidant response element (ARE) signaling pathway (AID 743202; active = well fitted activation curve with a large enough effect in the signal ratio in the repeat runs, not every such curve was filed as active; the % refers to the signal ratio)
Outline: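 HepG2 ARE-bla cells; 16 h treatment at 37 C; FRET-based beta-lactamase fluorescence read after 2 h substrate incubation at room temperature.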

[2] = qHTS assay for small molecule agonists of the antioxidant response element (ARE) signaling pathway - cell viability counter screen (AID 743203; calls by dose curve; also: nearly all actives have a fitted effect of over 55% in size; also: potency is read from the fitted curve at half-maximal effect)
Outline: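 ATP content via CellTiter-Glo luminescence served as the viability measure. Cells: ARE-bla HepG2, 2,000 per well. Exposure: 16 hrs, 37C/5% CO2.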

[3] = qHTS assay for small molecule activators of the heat shock response signaling pathway - cell viability counter screen (AID 743209); also: nearly all actives have a fitted effect of over 50% in size
Outline: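 Compounds dissolved in DMSO were added to overnight-plated HSE-bla HeLa cells and left 5 h at 37 C. Cell viability was quantified by luminescence using CellTiter-Glo.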

[4] = qHTS assay for small molecule activators of the heat shock response signaling pathway (AID 743210; active = well fitted activation curve with a large enough effect in the signal ratio in the repeat runs, with a control signal flat, not every such curve was filed as active; the % refers to the signal ratio;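 also: HeLa cells with beta-lactamase reporter driven by heat shock elements; series mostly up to about 63 µM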)
Outline: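 Following overnight attachment, HSE-bla HeLa cells received test compounds for 5 h at 37 C; beta-lactamase activity was then detected via FRET substrate fluorescence.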

[5] = qHTS assay to identify small molecule agonists of the peroxisome proliferator-activated receptor delta (PPARd) signaling pathway - cell viability counter screen (AID 743211); also: nearly all actives have a fitted effect of over 55% in size; also: potency is read from the fitted curve at half-maximal effect
Outline: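 Luminescent ATP viability assay (CellTiter-Glo, 30 min RT) in UAS-bla HEK293H cells carrying the PPAR delta reporter construct, 3000 cells/well, after a 17 h compound treatment at 37 C.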

[6] = target: Peroxisome proliferator-activated receptor delta (Homo sapiens) (UniProt Q03181); test: qHTS assay to identify small molecule agonists of the peroxisome proliferator-activated receptor delta (PPARd) signaling pathway (AID 743212; calls by dose curve)
Sequence of Peroxisome proliferator-activated receptor delta (Homo sapiens) (Q03181 whole entry, looked up): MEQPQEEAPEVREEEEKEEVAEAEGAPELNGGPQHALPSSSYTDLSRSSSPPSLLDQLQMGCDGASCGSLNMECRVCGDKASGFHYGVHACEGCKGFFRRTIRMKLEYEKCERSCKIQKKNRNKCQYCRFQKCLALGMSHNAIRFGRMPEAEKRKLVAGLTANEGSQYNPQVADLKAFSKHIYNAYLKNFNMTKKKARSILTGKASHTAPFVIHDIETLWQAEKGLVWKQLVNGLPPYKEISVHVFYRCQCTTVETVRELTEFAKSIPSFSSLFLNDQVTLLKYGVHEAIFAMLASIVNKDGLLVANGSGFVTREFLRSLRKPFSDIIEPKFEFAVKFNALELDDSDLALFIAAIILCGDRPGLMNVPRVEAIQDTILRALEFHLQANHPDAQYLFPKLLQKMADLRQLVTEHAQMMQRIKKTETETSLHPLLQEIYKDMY
Outline: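 Tox21 library screened in GeneBLAzer PPARd UAS-bla HEK293H cells. After compound treatment at 37 C, a FRET-based beta-lactamase substrate was applied for 2 h and fluorescence recorded.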

[7] = target: Peroxisome proliferator-activated receptor delta (Homo sapiens) (UniProt Q03181); test: qHTS assay to identify small molecule antagonists of the peroxisome proliferator-activated receptor delta (PPARd) signaling pathway (AID 743215; active = well fitted inhibition curve with a large enough effect in the signal ratio in the repeat runs, not every such curve was filed as active; the % refers to the signal ratio;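 also: cells stimulated with agonist L165041 at 300 nM final during compound exposure; series mostly up to about 62 µM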)
Outline: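 Here, a reporter line (HEK293H, beta-lactamase under a UAS) measures PPARd signaling. Compounds are tested against agonist L165041 at 300 nM final concentration over 17 h at 37 C, with fluorescence read after substrate.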

[8] = qHTS assay to identify small molecule agonists of the farnesoid-X-receptor (FXR) signaling pathway - cell viability counter screen (AID 743218); also: nearly all actives have a fitted effect of over 45% in size; also: potency is read from the fitted curve at half-maximal effect
Outline: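 Quantitative HTS counter screen measuring ATP-based viability via CellTiter-Glo luminescence in HEK 293T cells carrying a UAS-driven beta-lactamase reporter, after 16 h compound exposure at 37 C.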

[9] = qHTS assay to identify small molecule antagonists of the farnesoid-X-receptor (FXR) signaling pathway - cell viability counter screen (AID 743221; active = well fitted cell-killing curve with a large enough effect in the repeat runs, not every such curve was filed as active; also: nearly all actives have a fitted effect of over 50% in size; also: potency is read from the fitted curve at half-maximal effect)
Outline: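 In GeneBLAzer FXR-UAS-bla HEK 293T cells stimulated with 50 uM chenodeoxycholic acid (final), compounds acted for 16 h at 37 C. Viability was assessed afterwards by CellTiter-Glo luminescence.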

[10] = target: Vitamin D3 receptor (Homo sapiens) (UniProt P11473); test: qHTS assay to identify small molecule antagonists of the vitamin D receptor (VDR) signaling pathway (AID 743223; active = well fitted inhibition curve with a large enough effect in the signal ratio in the repeat runs, not every such curve was filed as active; the % refers to the signal ratio)
Sequence of Vitamin D3 receptor (Homo sapiens) (P11473 whole entry, looked up): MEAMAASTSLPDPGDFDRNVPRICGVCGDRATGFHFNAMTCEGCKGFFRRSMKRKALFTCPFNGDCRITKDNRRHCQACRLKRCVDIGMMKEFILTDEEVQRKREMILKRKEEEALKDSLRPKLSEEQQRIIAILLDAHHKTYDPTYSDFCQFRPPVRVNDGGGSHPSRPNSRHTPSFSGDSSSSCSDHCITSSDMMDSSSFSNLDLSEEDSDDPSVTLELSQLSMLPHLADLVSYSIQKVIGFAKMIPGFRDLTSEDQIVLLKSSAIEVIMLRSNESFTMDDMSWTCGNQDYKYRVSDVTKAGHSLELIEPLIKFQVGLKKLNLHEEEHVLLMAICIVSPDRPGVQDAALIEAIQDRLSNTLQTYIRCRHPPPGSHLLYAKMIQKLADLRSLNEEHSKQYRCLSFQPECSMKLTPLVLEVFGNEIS
Outline: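 Agonist 1alpha,25-dihydroxyvitamin D3 (3 nM in well) was added with each compound to VDR-bla cells preincubated 4 h. Cells stood 16 h at 37C, then FRET substrate 2 h at room temperature; fluorescence intensity recorded.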

[11] = qHTS assay to identify small molecule agonists of the vitamin D receptor (VDR) signaling pathway - cell viability counter screen (AID 743224); also: nearly all actives have a fitted effect of over 50% in size; also: potency is read from the fitted curve at half-maximal effect
Outline: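 CellTiter-Glo viability readout on VDR-bla cells, measured after 16 h of compound treatment at 37C in the same wells.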

[12] = qHTS assay to identify small molecule antagonists of the peroxisome proliferator-activated receptor gamma (PPARg) signaling pathway - cell viability counter screen (AID 743194); also: nearly all actives have a fitted effect of over 55% in size; also: potency is read from the fitted curve at half-maximal effect
Outline: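 Cytotoxicity counter screen in PPARg-bla HEK293H cells, same wells as reporter assay. Compounds plus 50 nM rosiglitazone (final) for 17 h at 37 C, then viability read by CellTiter-Glo luminescence.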

[13] = target: Bile acid receptor (Homo sapiens) (UniProt Q96RI1); test: qHTS assay to identify small molecule agonists of the farnesoid-X-receptor (FXR) signaling pathway (AID 743220; active = well fitted activation curve with a large enough effect in the signal ratio in the repeat runs, not every such curve was filed as active; the % refers to the signal ratio)
Sequence of Bile acid receptor (Homo sapiens) (Q96RI1 whole entry, looked up): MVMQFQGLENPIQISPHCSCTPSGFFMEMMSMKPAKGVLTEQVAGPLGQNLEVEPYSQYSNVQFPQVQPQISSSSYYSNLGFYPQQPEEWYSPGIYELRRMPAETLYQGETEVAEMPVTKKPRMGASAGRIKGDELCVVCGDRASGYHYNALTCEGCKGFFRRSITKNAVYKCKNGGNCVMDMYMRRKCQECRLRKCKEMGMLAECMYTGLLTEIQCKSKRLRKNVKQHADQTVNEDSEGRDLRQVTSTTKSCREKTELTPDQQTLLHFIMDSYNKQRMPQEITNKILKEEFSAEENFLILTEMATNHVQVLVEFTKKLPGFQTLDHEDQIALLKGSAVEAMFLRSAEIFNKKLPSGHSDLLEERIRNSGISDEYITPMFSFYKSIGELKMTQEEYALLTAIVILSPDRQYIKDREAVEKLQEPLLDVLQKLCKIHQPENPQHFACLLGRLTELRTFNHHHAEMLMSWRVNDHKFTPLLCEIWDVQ
Outline: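 FXR-UAS-bla HEK 293T cells carrying a UAS-driven beta-lactamase reporter were plated for 5 h at 37C/5% CO2, then exposed to DMSO-dissolved Tox21 10K compounds for 16 h at 37C. A LiveBLAzer B/G FRET substrate was loaded for 2 h at room temperature before fluorescence reading.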

[14] = target: Peroxisome proliferator-activated receptor gamma (Homo sapiens) (UniProt P37231); test: qHTS assay to identify small molecule antagonists of the peroxisome proliferator-activated receptor gamma (PPARg) signaling pathway (AID 743191; calls by dose curve; also: potency is read from the fitted curve at half-maximal effect; nearly all actives have a fitted effect of over 30% in size)
Sequence of Peroxisome proliferator-activated receptor gamma (Homo sapiens) (P37231 whole entry, looked up): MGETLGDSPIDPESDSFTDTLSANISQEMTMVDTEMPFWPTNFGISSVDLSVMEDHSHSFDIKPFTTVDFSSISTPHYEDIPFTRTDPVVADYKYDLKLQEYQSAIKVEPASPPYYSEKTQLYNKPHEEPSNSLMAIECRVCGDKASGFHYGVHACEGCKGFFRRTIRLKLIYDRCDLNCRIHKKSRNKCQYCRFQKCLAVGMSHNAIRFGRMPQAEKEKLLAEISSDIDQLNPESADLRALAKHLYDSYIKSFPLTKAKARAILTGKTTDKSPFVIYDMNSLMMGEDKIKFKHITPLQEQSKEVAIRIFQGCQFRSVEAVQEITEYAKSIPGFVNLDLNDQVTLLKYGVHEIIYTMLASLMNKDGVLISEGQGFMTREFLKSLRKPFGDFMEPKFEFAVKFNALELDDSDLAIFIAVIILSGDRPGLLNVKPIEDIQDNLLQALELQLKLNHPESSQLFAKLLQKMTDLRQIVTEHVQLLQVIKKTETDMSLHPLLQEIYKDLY
Outline: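 GeneBLAzer PPARg UAS-bla HEK293H cells, 5 h post-plating, exposed to compounds 17 h at 37C. LiveBLAzer B/G FRET substrate added for 1 h at room temperature; beta-lactamase reporter read by fluorescence intensity.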

[15] = qHTS assay to identify small molecule antagonists of the peroxisome proliferator-activated receptor delta (PPARd) signaling pathway - cell viability counter screen (AID 743213); also: nearly all actives have a fitted effect of over 50% in size; also: potency is read from the fitted curve at half-maximal effect
Outline: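 Same-well viability: cells pre-incubated 5 h, dosed with compound plus 300 nM L165041, kept 17 h at 37 C, FRET substrate 2 h RT, then CellTiter-Glo 30 min RT and luminescence.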

[16] = qHTS assay to identify small molecule that activate the aryl hydrocarbon receptor (AhR) signaling pathway - cell viability counter screen (AID 743086);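 also: HepG2 liver cells carrying the AhR DRE luciferase reporter; series mostly up to about 70 µM; nearly all actives have a fitted effect of over 45% in size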
Outline: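 HepG2-AhR-luc (HG2L7.5c1) cells, 4000/well, treated 24 h at 37 C with compound; viability measured as CellTiter-Fluor fluorescence after 30 min in the same wells as the luciferase read.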

[17] = target: Vitamin D3 receptor (Homo sapiens) (UniProt P11473); test: qHTS assay to identify small molecule agonists of the vitamin D receptor (VDR) signaling pathway (AID 743222; calls by dose curve)
Outline: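 Tox21 cell reporter format: VDR-bla line, 16 h compound exposure in 5% CO2 at 37C, then fluorescence intensity after 2 h with LiveBLAzer B/G FRET substrate.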

[18] = target: Bile acid receptor (Homo sapiens) (UniProt Q96RI1); test: qHTS assay to identify small molecule antagonists of the farnesoid-X-receptor (FXR) signaling pathway (AID 743217; active = well fitted inhibition curve with a large enough effect in the signal ratio in the repeat runs, not every such curve was filed as active; the % refers to the signal ratio)
Outline: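 Test compounds are pin-transferred onto FXR-bla HEK 293T cells, then chenodeoxycholic acid is added at 50 uM final. After 16 h at 37 °C, LiveBLAzer B/G substrate is applied for 2 h at room temperature and fluorescence read.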

For O=C(NCC1CN(c2ccc(N3CCOCC3=O)cc2)C(=O)O1)c1ccc(Cl)s1 (stereo not drawn), the Potency [1] was “inactive”, the Potency [2] was “inactive” and the Potency [3] was “inactive”. For the same compound, the Potency [4] was “inactive”, the Potency [5] was “inactive” and the Potency [6] was “inactive”. The Potency [7] was “inactive”, the Potency [8] was “inactive” and the Potency [9] was “inactive”. The outcome [10] was “inactive” and the Potency [11] was “inactive”.
In the case of Cc1ccc(C(=O)Oc2ccc(C(O)CNC(C)(C)C)cc2OC(=O)c2ccc(C)cc2)cc1 (stereo not drawn), the Potency [12] is reported as “inactive”, the Potency [4] is reported as “inactive” and the Potency [5] is reported as 29.8 µM (active). For the same compound, the Potency [13] was “inactive”, the Potency [9] was “inactive” and the Potency [11] was “inactive”.
In the case of CCCCCCOC(=O)NC(=N)c1ccc(NCc2nc3cc(C(=O)N(CCC(=O)OCC)c4ccccn4)ccc3n2C)cc1, the Potency [14] is reported as 29.8 µM (active), the Potency [12] is reported as 13.3 µM (active) and the Potency [2] is reported as 26.6 µM (active). The Potency [5] was 21.1 µM (active), the Potency [15] was 23.7 µM (active) and the Potency [8] was 26.6 µM (active). For the same compound, the Potency [13] was “inactive” and the Potency [11] was 29.8 µM (active).
With O[C@@H](COc1cccc2ncccc12)CN1CCN(C2c3ccccc3[C@@H]3[C@H](c4ccccc42)C3(F)F)CC1 (stereo partly drawn) the Potency [2] was 15 µM (active), the Potency [3] was “inactive” and the Potency [5] was 9.44 µM (active). The Potency [6] was “inactive”, the Potency [8] was 15 µM (active) and the Potency [9] was 21.1 µM (active).
In the case of COc1cc2nc(N3CCN(C(=O)C4COc5ccccc5O4)CC3)nc(N)c2cc1OC (stereo not drawn), the Potency [16] is reported as “inactive”, the Potency [1] is reported as “inactive” and the Potency [2] is reported as 29.8 µM (active). The Potency [3] was “inactive”, the Potency [4] was “inactive” and the Potency [15] was “inactive”. For the same compound, the Potency [13] was “inactive”, the Potency [9] was “inactive” and the Potency [17] was “inactive”. The Potency [11] was “inactive”.
With NS(=O)(=O)c1ccc(N2CCCCS2(=O)=O)cc1 the Potency [12] was “inactive”, the Potency [1] was “inactive” and the Potency [2] was “inactive”. The Potency [5] was “inactive”, the Potency [15] was “inactive” and the Potency [18] was “inactive”. The Potency [8] was “inactive”, the Potency [13] was “inactive” and the Potency [9] was “inactive”. The Potency [17] was “inactive”, the outcome [10] was “inactive” and the Potency [11] was “inactive”.
